Screens (PubChem)
Shiga toxin inh: Shiga toxin inhibition; Vero cells, Shiga toxin protein synthesis inhibition reporter; 290,000 compounds, 9.2% hits; AID 2315; inhibition, % at 38.7 µM; in the data active means inhibition mostly above about 28%, no sharp cut-off; inactive means mostly below about 43%; further: 0% is about no effect
LmPK inhibitor: LmPK (Leishmania mexicana) enzyme inhibition; AID 1721; Potency, µM (highest dose often 57.5 µM), without a hit: at the top dose activity change, negative = inhibition, hits mostly inhibitors; purified LmPK, Kinase-Glo ATP luminescence, 1 h; 290,000 compounds, 0.37% hits; Q27686; further: potency means the concentration at half of the fitted maximal effect; on the % scale 0 is the no-effect control and ±100 the full control effect
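Pyruvate kinase activity monitored as ATP production (luciferase luminescence). Conditions: 0.1 nM enzyme, 0.5 mM PEP, 0.1 mM ADP, 1 h, RT; normalized against uninhibited and no-enzyme wells.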
CHX counter: affects cycloheximide protein synthesis inhibition readout, counter-screen | max response, % | 300,000 compounds, 12% hits | cell reporter, cycloheximide protein synthesis inhibition counterscreen | AID 2314; in the data active means max response mostly above about 13%, no sharp cut-off; inactive means mostly below about 14%; further: read at 38.3 µM for the half of the compounds with a filed dose; 0% is about no effect
FBPA Giardia inh: inhibitors of Giardia lamblia fructose-1,6-bisphosphate aldolase | purified Giardia FBPA | Potency, µM (highest dose often 59.6 µM), for the others: at the top dose activity, negative = inhibition, usual class: inhibitors | 290,000 compounds, 0.71% hits | AID 2451; further: potency means the concentration at half of the fitted maximal effect; on the % scale 0 is the no-effect control and ±100 the full control effect; nearly all actives have a fitted effect of over 55% in size
Target sequence (A8B2U2 whole entry, looked up): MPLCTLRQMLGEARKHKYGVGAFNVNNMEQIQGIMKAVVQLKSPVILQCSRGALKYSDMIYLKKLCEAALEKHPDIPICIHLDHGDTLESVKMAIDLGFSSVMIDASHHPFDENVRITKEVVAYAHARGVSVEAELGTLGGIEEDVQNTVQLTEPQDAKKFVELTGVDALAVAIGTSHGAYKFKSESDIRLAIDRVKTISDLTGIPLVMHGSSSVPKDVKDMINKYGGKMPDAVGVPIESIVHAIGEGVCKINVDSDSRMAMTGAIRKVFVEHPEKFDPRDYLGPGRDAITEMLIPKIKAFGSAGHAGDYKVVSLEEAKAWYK
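40 nM FBPA preincubated 10 min at RT with compound (up to 57.5 uM final), then substrate plus GAPDH/TPI/NAD/arsenate coupling and diaphorase/resazurin added. Fluorescence read after 20 min at RT, 525/598 nm.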
NS1 function inh: blocks influenza NS1 protein function; Potency, µM (highest dose often 46.1 µM), inactives show at the highest dose activity, positive = more growth; 270,000 compounds, 0.4% hits; AID 2326; calls by dose curve; further: potency means the concentration at half of the fitted maximal effect; actives are rising curves; nearly all actives have a fitted effect of over 50% in size
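Read-out: OD600 growth recovery of NS1-expressing budding yeast. Cells grown overnight at 30C in -URA glucose medium, washed, resuspended and diluted 1:100 in 2% galactose assay medium, pH 6.0. Same strain lacking NS1 served as positive control.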
The depositor's hits bear a star; u = inconclusive; x = no result shown; ! = a repeat was not active; [ ] = dose if it differs, or a comment. Hits are enriched below; roughly 14% of the tested compounds scored in any of these assays. Unless noted, the call rests on the fitted dose curve; in most records, active means well fitted curve in the direction sought with a large enough effect; inconclusive means small, poorly fitted or top-dose-only effect, or another doubt; inactive means no such curve, though single readings can be large; an effect the other way counts as inactive or inconclusive.

SMILES	Shiga toxin inh	LmPK inhibitor	CHX counter	FBPA Giardia inh	NS1 function inh
COc1ccccc1CN1CC(C(=O)N(C)Cc2ccc(C)o2)CCC1=O (stereo unspecified)	98	4%	22*	x	-3%
C=C(C)COc1ccc2c(CC)cc(=O)oc2c1	49	1%	22*	0%	-13%
O=C(CNS(=O)(=O)c1ccc2ccccc2c1)OCc1nnc(-c2ccccc2)o1	22	11%	32*	-6%	-74%
N[C@@H]1CCN(O)C1=O	1	x	-9	11%	x
Cc1cc(OCC(=O)NC2CC2)c2c(C)c(C)c(=O)oc2c1	-4	2%	-1	x	0%
CC(C)Oc1cccc(C(=O)Nc2ccc(N3CCN(C)CC3)cc2)c1	x	3%	26*	4%	14%
Cc1ccc(N2CCN(c3ccc(NCc4nc5ccccc5n4C)cc3)CC2)cc1	25	-1%	1	-13%	-1%
CCOC(=O)CSCc1cn2cc(Cl)ccc2n1	54	-8%	24*	-3%	-3%
Nc1c(Cl)c(Cl)nc(C(=O)OCC(=O)NC2CCCCC2)c1Cl	-3	2%	-4	x	-4%
CC(C)NC(=O)c1cc2cc(Br)ccc2oc1=O	86*	2%	30*	-1%	6%
Cc1cc(Cl)c2oc(C(=O)NCCC3CCCCO3)c(C)c2c1 (stereo unspecified)	87*	-8%	22	x	-46%
Cc1ccc(-n2nnnc2SCC(=O)Nc2ccc(N3CCN(C)CC3)cc2)c(C)c1	-11	3%	-1	x	7%
C=CCN1c2ccccc2[C@]23C[C@@H](C(=O)OC)N(S(=O)(=O)c4cccs4)C2=NC(C(=O)OC)=C(C(=O)OC)[C@H]13	x	2%[11.5 µM]	x	4%[12.9 µM]	x
Cc1o[nH]c(=O)c1CC[C@H](N)C(=O)O	x	x	x	-21%	x
O=C(/C=C/c1ccc(Cl)cc1)N1CCN(c2ncccn2)CC1	-2	-3%	-5	5%	14%
COC(=O)COc1ccc(S(=O)(=O)Nc2ccc3c(c2)OCCO3)cc1C	68*	1%	25*	5%	8%
Cc1occc1C(=O)Nc1cnn(CCCC(=O)O)c1	-15	-5%	-3	x	-6%
O=C1CCC(C(=O)N2CCSCC2)CN1CCc1ccccc1 (stereo unspecified)	23	-11%	2	x	10%
CC(C)C(=O)NC(=S)NCC(=O)c1ccccc1	26	0%	29*	3%	-9%
Oc1ccc(Cl)cc1CNc1ccccn1	52	0%	15*	7%	-16%
COc1ccc(/C=C(\NC(=O)c2ccc(Cl)cc2)C(=O)NCC2CCCO2)cc1OC (stereo unspecified)	9	0%	7	-6%	-17%
COc1ccc(CCN(/C=C2\Sc3ccccc3C2=O)C(C)=O)cc1OC	91	6%	42*	-4%	-4%
Cc1cc(C)c(OCC(=O)Nc2cccc(O)c2)cc1C	59*	0%	28*	1%	-9%
COc1ccc(C)cc1Nc1n[n+](-c2ccccc2)c(-c2cc([N+](=O)[O-])cc(OC)c2O)s1	-5	-2%	-1	-25%	11%
CNC(=S)NNC(=O)c1sccc1C	34	-1%	18*	-29%	1%
SMILES	Shiga toxin inh	LmPK inhibitor	CHX counter	FBPA Giardia inh	NS1 function inh
CN1CCN(CCNC(=O)Cn2c(=O)c3cccn3c3ccc(F)cc32)CC1	-2	-10%	-12	x	7%
Cc1nc2ccc(NC(=O)N3CCSCC3)cc2s1	76	9%	18*	-4%	0%
c1ccc(-n2ncc3c2ncn2cnnc32)cc1	31	-1%	-2	1%	-3%
COc1ccc(NC(=O)c2sc(SC)nc2N)cc1	48	-2%	39*	-15%	-10%
c1ccc(-c2noc(-c3cccc4ccccc34)n2)cc1	50*	-11%	54*	-1%	-16%
Cc1ccc(S(=O)(=O)CCC(=O)NCCc2ccccc2)cc1	-5	-5%	2	18%	0%
COc1ccc2c(c1)c(=O)cc(-c1ccccc1)n2C	49*	6%	22*	-8%	3%
O=C(NCCc1nnc2ccccn12)c1cccs1	51*	9%	36*	x	-5%
Cc1ccc(-c2nc3ccccc3c(=O)n2-c2ccncc2)cc1	-4	-1%	1	3%	-3%
O=c1[nH]c2ccc(NC(=S)Nc3ccc(Cl)cc3)cc2[nH]1	-2	-3%	-4	1%	-6%
C=C(Cl)COc1ccc2c(CC)cc(=O)oc2c1	-19	11%	1	3%	-65%
CCc1cc[n+](/C(C(=S)Nc2cccc(C)c2)=C(/[O-])c2ccc(C)c([N+](=O)[O-])c2)cc1	5	4%	-1	-14%	3%
O=C(Nc1ccc(F)cc1F)c1ccc(-n2cncn2)nc1	-6	2%	0	19%	2%
N#C/C(=C\c1ccncc1)c1nc2c(s1)CCCC2	42*	9%	21*	0%	x
CC(=O)c1cccc(NC(=O)COC(=O)c2ccccc2C)c1	110*	-7%	62*	1%	-25%
CN(C)C=NC(=O)c1cc(C(=O)c2ccc(C(C)(C)C)cc2)c[nH]1	83*	8%	44*	0%	x
O=C(c1ccco1)N1CCCC(c2nc3c(nnn3Cc3ccc(F)cc3)c(=O)[nH]2)C1 (stereo unspecified)	-12	-1%	12	17%	-11%
CSc1nc(NC2CCCC2)c([N+](=O)[O-])c(NC2CCCC2)n1	13	x	7	-1%	x
CCOn1c(=O)c(-c2ccccc2)[n+]([O-])c2ccccc21	-2	-6%	-2	2%	0%
CCN1CCN(Cc2ccc(OCc3ccccc3)c(OC)c2)CC1	105*	1%	49*	-12%	-5%
Cc1ccc(Nc2nnc(SCC(=O)Nc3cccc(S(=O)(=O)N4CCCCC4)c3)s2)cc1	5	-2%	53*	-2%	-18%
Cc1nc(-c2ccc3c(c2)OCCO3)cs1	169*	-27%	44*	-3%	x
CC(C)Oc1cccc(OCCN2C(=O)c3ccccc3C2=O)c1	36*	-2%	27*	-3%	-4%
COc1ccc(-n2nc3c(c2NC(=O)CCl)CSC3)cc1	13	0%	12	-11%	-8%
O=C(Nc1ccc(OC(F)F)c(Cl)c1)c1ccccn1	94*	-17%	41*	-9%	x
Cc1csc(NC(=O)c2cc(-c3ccncc3)nc3ccccc23)n1	-4	3%	2	0%	x
O=C(Nn1c(Cc2ccccc2)nc2ccccc2c1=O)c1c(O)c2cccc3c2n(c1=O)CCC3	-7	-1%	-3	8%	2%
NN1C(=O)/C(=C\c2ccco2)SC1=S	7	8%	-1	6.3µM*	-6%
